From the supplement of paper PMC8285479 come the findings set out here.

This experiment concerns NCI-H1944. Nature of the experiment: normalised cell viability (NPI; 0 = phenylarsine oxide control, 1 = DMSO control) (fraction of DMSO control); NCI-H1944 is a non-small cell lung cancer line; higher = more viable cells (less compound toxicity). Conditions: 6 days.
The mark [1] stands for this setting: glucocorticoid arm: hydrocortisone 2.75 uM co-treatment, compound 1 µM.
Where [2] appears, read: glucocorticoid arm: hydrocortisone 2.75 uM co-treatment, compound 5 µM.
The mark [3] stands for this setting: glucocorticoid arm: hydrocortisone 2.75 uM pre-treated 2 days and continued, compound 1 µM.
Setting [4] is: glucocorticoid arm: hydrocortisone 2.75 uM pre-treated 2 days and continued, compound 5 µM.
The mark [5] stands for this setting: glucocorticoid arm: vehicle, compound 1 µM.
[6] abbreviates: glucocorticoid arm: vehicle, compound 5 µM.

Counter-ions that a name gives are not always drawn. ± gives the standard deviation of the averaged measurements. In all, about 1,900 compounds were measured (“normalised cell viability (NPI; 0 = phenylarsine oxide control, 1 = DMSO control)”: median about 1, lowest 2% from about 0.039 on). The full list was thinned out, with the lowest values kept by preference.
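Note: CTB read-out in 384-well plates, triplicate wells, NPI normalised per plate against 1 µM phenylarsine oxide (0) and 0.1% DMSO (1) controls.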

For `Cn1c(=O)n(-c2ccc(C(C)(C)C#N)cc2)c2c3cc(-c4cnc5ccccc5c4)ccc3ncc21`, the normalised cell viability worked out at 0.421 ± 0.017 under setting [1]; 0.496 ± 0.04 under setting [2]; 0.629 ± 0.0076 under setting [3]; 0.633 ± 0.071 under setting [4]; 0.255 ± 0.013 under setting [5]; 0.408 ± 0.047 under setting [6].
Turning to `COc1ccc(-c2ccc3ncc4c(c3c2)n(-c2ccc(N3CCNCC3)c(C(F)(F)F)c2)c(=O)n4C)cn1`, the normalised cell viability is 0.00163 ± 0.00092 under setting [1]; 0.000434 ± 0.00018 under setting [2]; 0.25 ± 0.021 under setting [3]; 0.0016 ± 0.00014 under setting [4]; 0.000974 ± 0.00058 under setting [5]; 0.000275 ± 0.00038 under setting [6].
Consider `c1ccc(C2CN3CCSC3=N2)cc1` (single isomer, unassigned; (-)) [(-)-Tetramisole hydrochloride], for which the normalised cell viability came out at 1.017 ± 0.0058 under setting [1]; 1.01 ± 0.015 under setting [2]; 1.02 ± 0.015 under setting [3]; 1.02 ± 0.015 under setting [4]; 1.02 under setting [5]; 1.02 ± 0.015 under setting [6].
On to `O=Nc1c(-c2c(O)[nH]c3cc(Br)ccc23)[nH]c2ccccc12`, for which the normalised cell viability reads like this: under setting [1], 1.15 ± 0.01; under setting [2], 1.24 ± 0.032; under setting [3], 1.127 ± 0.011; under setting [4], 1.16 ± 0.031; under setting [5], 1.04 ± 0.01; under setting [6], 1.07 ± 0.01.
For the molecule `CCN1CCN(Cc2ccc(Nc3ncc(F)c(-c4cc(F)c5nc(C)n(C(C)C)c5c4)n3)nc2)CC1`, the normalised cell viability is, setting by setting: under setting [1], 0.493 ± 0.041; under setting [2], 0.312 ± 0.06; under setting [3], 0.528 ± 0.03; under setting [4], 0.599 ± 0.14; under setting [5], 0.252 ± 0.028; under setting [6], 0.000109 ± 0.00093.
As to `N=C(NC(=O)c1nc(Cl)c(N)nc1N)Nc1ccccc1` [Phenamil methanesulfonate], the normalised cell viability runs as follows: under setting [1], 1.01 ± 0.011; under setting [2], 1.04 ± 0.025; under setting [3], 0.894 ± 0.22; under setting [4], 1.06 ± 0.025; under setting [5], 1.007 ± 0.0058; under setting [6], 0.9977 ± 0.004.
For the molecule `CCCCOc1c(C(=O)c2c(F)cc(C)cc2F)c[nH]c2nncc1-2`, the normalised cell viability was 0.91 ± 0.018 under setting [1]; 0.988 ± 0.017 under setting [2]; 0.9857 ± 0.0032 under setting [3]; 1.02 ± 0.022 under setting [4]; 0.561 ± 0.04 under setting [5]; 0.861 ± 0.018 under setting [6].
Take `CN(C)CCCn1cc(C2=C(c3c[nH]c4ccccc34)C(=O)NC2=O)c2ccccc21`: the normalised cell viability is, setting by setting: under setting [1], 0.992 ± 0.017; under setting [2], 1.06 ± 0.011; under setting [3], 1.01 ± 0.02; under setting [4], 1.01 ± 0.059; under setting [5], 1.03 ± 0.011; under setting [6], 1.05.
With `Cn1cc(C2=C(c3cn(CCCSC(=N)N)c4ccccc34)C(=O)NC2=O)c2ccccc21` [Ro 31-8220 Mesylate], the normalised cell viability is 0.998 ± 0.013 under setting [1]; 0.125 ± 0.013 under setting [2]; 0.973 ± 0.036 under setting [3]; 0.297 ± 0.087 under setting [4]; 1.013 ± 0.0058 under setting [5]; 0.0242 ± 0.0022 under setting [6].
As for `O=Nc1ccc2oc(=O)ccc2c1` [6-Nitroso-1,2-benzopyrone], the normalised cell viability is 1.02 ± 0.01 under setting [1]; 1.02 ± 0.015 under setting [2]; 1.027 ± 0.0058 under setting [3]; 0.857 ± 0.29 under setting [4]; 1.013 ± 0.0058 under setting [5]; 1.02 ± 0.01 under setting [6].
In the case of `CN(C)CCC(c1ccc(Br)cc1)c1ccccn1` (single isomer, unassigned; (+)) [(+)-Brompheniramine maleate], the normalised cell viability amounted to 1.01 ± 0.017 under setting [1]; 1.023 ± 0.0058 under setting [2]; 1.05 ± 0.04 under setting [3]; 1.03 ± 0.021 under setting [4]; 1.006 ± 0.0069 under setting [5]; 1.02 ± 0.011 under setting [6].
On to `Nc1ncnc2c1ncn2[C@@H]1O[C@H](COP(=O)(O)CP(=O)(O)OP(=O)([O-])O)[C@@H](O)[C@H]1O.[Li+]` [alpha,beta-Methylene adenosine 5'-triphosphate lithium salt], for which the normalised cell viability by setting is: under setting [1], 1.02 ± 0.011; under setting [2], 1 ± 0.036; under setting [3], 1.01 ± 0.014; under setting [4], 0.992 ± 0.013; under setting [5], 1.005 ± 0.0081; under setting [6], 1.02 ± 0.021.
As for `Cc1nc(N=Nc2cc(S(=O)(=O)O)c3cc([N+](=O)[O-])cc(S(=O)(=O)O)c3c2)c(COP(=O)(O)O)c(C=O)c1O` [PPNDS tetrasodium], the normalised cell viability runs as follows: under setting [1], 1.001 ± 0.0085; under setting [2], 1.01 ± 0.037; under setting [3], 1.013 ± 0.0058; under setting [4], 0.857 ± 0.27; under setting [5], 0.9973 ± 0.0021; under setting [6], 0.999 ± 0.0098.
